Calls of active or inactive are those of the source. The call rests on the fitted dose curve; in most records, active means well fitted curve in the direction sought with a large enough effect; inconclusive means small, poorly fitted or top-dose-only effect, or effect the other way, or another doubt; inactive means no such curve, though single readings can be large or run the other way.

This assay can be described thus: qHTS for Inhibitors of Cell Surface uPA Generation: Validation Assay (AID 493164).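 Further: RAW 264.7 macrophage cells exposed to compound for 18 h.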 As to conditions: mouse cells, plasminogen activation; series mostly up to 38.3 µM. The source says: NIH Chemical Genomics Center [NCGC]
NIH Molecular Libraries Probe Centers Network [MLPCN]
Assay Submitter (PI): Thomas Bugge
The overall objective of this project is to perform a quantitative high throughput screen (qHTS) to identify novel compounds that inhibit the generation of cell surface urokinase activity. The urokinase plasminogen activator (uPA) is one of the two primary endogenous systems that mediate plasminogen activation into plasmin. Members of this system, including uPA and its receptor (uPAR), are overexpressed in several malignant tumors. This system plays a major role in adhesion, migration, invasion and metastasis of cancer cells. Small molecule inhibitors of the uPA system will serve as probes to understand the molecular mechanisms of the uPA cascade and better understanding the microenvironmental circumstances that facilitate the activation of plasminogen by uPA, and finally may provide novel candidate agents for anticancer drug therapy.
[…] […] Upon inhibition of the uPA activation cascade, the subsequent cell surface uPA activity-dependent translocation of LF into the cytoplasm is inhibited. ATP-Lite is used to measure intracellular ATP concentrations, which remain increased if LF entry into the cytoplasm is inhibited. This validation assay was performed using a small set of validation compounds.
uPA assay protocol summary:
RAW 264.7 cells were maintained in DMEM medium (Invitrogen, Carlsbad, CA) at 37C under a humidified atmosphere containing 5% CO2 and 95% air. The medium contained 10% FBS, 1 mM sodium pyruvate and 50 U/ml penicillin/streptamycin (Invitrogen, Carlsbad, CA). All compounds were screened as 7-point titration from 2.45 nM to 38.3 uM final concentration. The assay was performed in 1536-well format plate as follows:
1.Dispensing RAW 264.7 cells into 1536-well, white walled tissue culture plates at a density of 4000 cells/well (4 uL).
2.Incubation at 37 C in a 5% CO2 incubator overnight.
3.Serially diluting compounds (1:5 serial dilution; 0.0024 uM to […] final concentration) in 23 nl DMSO.
5.Incubating the compound and reagent-treated plates for 18 hours at 37 C in a 5% CO2 incubator.
6.Adding ATP-Lite (3 ul).
7.Reading plates by ViewLux with an exposure length of 5 seconds.
(qHTS replaces the single test concentration by a dilution series.)
In the case of `CC[C@@H]1Cc2cc(O)ccc2C2=C1c1ccc(O)cc1C[C@H]2CC`, the compound was classed as inactive.
Under `NC1CCN(O)C1=O` (stereo not given) stands “inactive”.
The entry for `NC/C=C\C(=O)O` is “inactive”; for `NC(C(=O)N[C@@H]1C(=O)N2C(C(=O)O)=C(Cl)CS[C@H]12)c1ccccc1` (stereo not given in full) it is “inactive”.
The entry for `N#CC(=C(\N)Sc1ccccc1N)/C(C#N)=C(/N)Sc1ccccc1N` is “inactive”; for `COc1cc(C(O)C(=O)O)ccc1O` (stereo not given) it is “inactive”; for `O=C(O)C1=CCCN(CCON=C(c2ccccc2)c2ccccc2)C1` it is “inactive”.
As for `Cc1nc2n(c(=O)c1CCN1CCC(c3noc4cc(F)ccc34)CC1)CCCC2O` (stereo not given), the call was inactive.
For `O=C(O)c1ccccc1Nc1ccccc1`, the call was inactive.
Turning to `CCCCCCCCCC(=O)NC(CN1CCOCC1)[C@H](O)c1ccccc1` (stereo not given in full), the outcome was inactive.
For `COc1cc(N)c(Cl)cc1C(=O)OCCN1CCCCC1`, the result was inactive.
Under `CCc1ccc2c(-c3cccc(Cl)c3)nc(=O)n(CC)c2n1` stands “inactive”; under `CNCCNS(=O)(=O)c1cccc2cnccc12`, “inactive”.
`Oc1ccc(Cn2cc[nH]c2=S)cc1`: the call was inactive.
Take `O=[N+]([O-])c1cccc2c(Br)[nH]nc12`: the compound was classed as inactive.
The entry for `[N-]=[N+]=Nc1ccc(C(=O)CSC[C@H](NC(=O)CC[C@H](N)C(=O)O)C(=O)NCC(=O)O)cc1` is “inactive”.
Take `COc1ccccc1N1CCN(CCCCN2C(=O)c3ccccc3C2=O)CC1`: the call was inactive.
Turning to `CC(=O)NCCc1c[nH]c2ccc(O)cc12`, the outcome was inactive.
`CN[C@H](CC(=O)O)C(=O)O`: the compound was classed as inactive.
Under `CN1C2CCC1CC(OC(c1ccccc1)c1ccccc1)C2` (stereo not given) stands “inactive”; under `C=CC[C@H](N)C(=O)O`, “inactive”; under `N[C@H](C(=O)O)c1cc(O)cc(O)c1`, “inactive”.
The entry for `CC(C)C[C@H](NC(=O)C1OC1C(=O)O)C(=O)NCCCCN=C(N)N` (stereo not given in full) is “inactive”; for `N[C@H](C(=O)O)[C@H]1C[C@@H]1C(=O)O` it is “inactive”; for `COc1ccc(C(=O)NCc2cccnc2)cc1C(=O)NCc1cccnc1` it is “inactive”.
The entry for `CC(=O)N[C@@H](Cc1c[nH]c2ccccc12)C(=O)OCc1cc(C(F)(F)F)cc(C(F)(F)F)c1` is “inactive”; for `Cn1c(=O)c2[nH]c(C3CCCC3)nc2n(C)c1=O` it is “inactive”.
With `NC(=O)CC[C@H](N)C(=O)O`, the call was inactive.
The entry for `CCCc1c(OCCCOc2ccc(OCC(=O)O)cc2)ccc(C(C)=O)c1O` is “inactive”.
Consider `c1ccc2c(c1)CC(N1CCN(c3cccc4c3OCCO4)CC1)C2`, for which the result was inactive.
Turning to `O=c1[nH]c(=O)c2nc3ccccc3nc2[nH]1`, the outcome was inactive.
Turning to `Nn1nnc2ccccc21`, the compound was classed as inactive.
For `CCCCCC(O)CCCC(=O)O` (stereo not given), the compound was called inactive.
For the compound `COc1ccccc1N1CCN(CCN(C(=O)c2ccc(F)cc2)c2ccccn2)CC1`, the call was inactive.
`CC(C)(C)c1cc(/C=C(\C#N)C(N)=S)cc(C(C)(C)C)c1O`: the result was inactive.
Under `NC(=O)c1ccccc1` stands “inactive”; under `CN1Cc2sccc2C(c2ccc(O)c(O)c2)C1` (stereo not given), “inactive”.
Consider `CC#CCOC(=O)c1c(C)nc2sc3c(c2c1N)CCC(O)C3` (stereo not given), for which the result was inactive.
The entry for `O=C(O)/C=C/c1cnc[nH]1` is “inactive”; for `N#C/C(=C\c1ccc(O)c(O)c1)C(=O)NCCCNC(=O)/C(C#N)=C/c1ccc(O)c(O)c1` it is “inactive”.

The values above are taken from PubChem BioAssay (NCATS).
